# A selection: hits, their analogues and other compounds. The true share with any hit is near 10%.
# GLS inh: qHTS for Inhibitors of Glutaminase (GLS). GLS enzymatic activity, qHTS titration. 410,000 compounds, 0.21% hits. Potency, µM (highest dose often 45.5 µM), without a hit: at the top dose activity change, negative = inhibition, usual class: inhibitors. AID 624170, 2012; further: on the % scale 0 is the no-effect control and ±100 the full control effect
# Target sequence (O94925 whole entry, looked up): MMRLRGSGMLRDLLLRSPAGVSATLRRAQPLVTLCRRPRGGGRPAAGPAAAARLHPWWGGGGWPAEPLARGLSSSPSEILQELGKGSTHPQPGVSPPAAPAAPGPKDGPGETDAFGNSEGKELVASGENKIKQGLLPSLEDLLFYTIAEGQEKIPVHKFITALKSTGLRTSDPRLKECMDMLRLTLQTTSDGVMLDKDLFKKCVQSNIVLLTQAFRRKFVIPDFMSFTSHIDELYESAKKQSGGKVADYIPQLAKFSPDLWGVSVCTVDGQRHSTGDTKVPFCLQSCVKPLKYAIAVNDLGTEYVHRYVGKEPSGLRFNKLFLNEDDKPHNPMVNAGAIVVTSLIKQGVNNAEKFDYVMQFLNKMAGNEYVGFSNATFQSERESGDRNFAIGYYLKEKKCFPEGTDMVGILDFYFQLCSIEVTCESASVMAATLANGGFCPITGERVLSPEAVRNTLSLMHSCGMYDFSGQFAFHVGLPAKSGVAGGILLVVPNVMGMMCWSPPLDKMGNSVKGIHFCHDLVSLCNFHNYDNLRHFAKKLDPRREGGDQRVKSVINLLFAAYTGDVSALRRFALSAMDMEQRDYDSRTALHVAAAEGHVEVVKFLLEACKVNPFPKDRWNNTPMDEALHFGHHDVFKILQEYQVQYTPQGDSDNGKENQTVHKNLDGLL
#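 Coupled fluorescence readout: glutamate oxidase/HRP/Amplex Red detect glutamate formed by hKGA from L-glutamine (1 mM solution added). Buffer 45 mM KH2PO4 pH 8.2, 0.02% Tween-20; reads at t0 and 30 min RT.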
# JMJD2A Tudor: qHTS Assay for Inhibitors of JMJD2A-Tudor Domain | Lysine-specific demethylase 4A (Homo sapiens), O75164 | AlphaScreen JMJD2A-Tudor / H3K4me3 peptide binding | Potency, µM (highest dose often 114 µM), for the others: top-dose activity change, negative = inhibition, actives largely listed as inhibitors | 390,000 compounds, 4.4% hits | AID 504339, 2011; further: on the % scale 0 is the no-effect control and ±100 the full control effect; nearly all actives have a fitted effect of over 50% in size
# HP1b binding inh: HTS for Inhibitors of HP1-beta Chromodomain Interactions with Methylated Histone Tails. Chromobox protein homolog 1 (Homo sapiens), P83916. AlphaScreen HP1-beta / biotin-H3K9me3 peptide binding. Potency, µM (titrated, usually from 114 µM), for inactives: top-dose activity change, negative = inhibition, most hits filed as inhibitors. 390,000 compounds, 0.56% hits; further: nearly all actives have a fitted effect of over 70% in size
#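 HP1-beta protein (50 nM final) preincubated 30 min at room temperature with biotinylated H3(1-18)K9me3 peptide (50 nM) in PBS pH 7.4, 0.01% Tween-20, then compound added for 30 min. AlphaScreen streptavidin donor/nickel chelate acceptor beads (10 ug/mL final), 30 min dark, luminescence read.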
# BAZ2B block: qHTS Assay for Inhibitors of BAZ2B | Bromodomain adjacent to zinc finger domain protein 2B (Homo sapiens), Q9UIF8 | AlphaScreen BAZ2B-H3K14Ac peptide displacement | Potency, µM (series often up to 114 µM), for inactives: at the highest dose activity change, negative = inhibition, actives largely listed as inhibitors | 360,000 compounds, 4.4% hits | AID 504333, 2011; further: on the % scale 0 is the no-effect control and ±100 the full control effect; nearly all actives have a fitted effect of over 60% in size
#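 BAZ2B (50 nM) with biotin-H3(5-23)K14Ac peptide (50 nM) in PBS pH 7.4, 0.01% Tween-20, preformed 30 min, then compound 30 min at room temperature; top concentration 110uM. AlphaScreen streptavidin donor/nickel chelate acceptor beads (10 ug/mL final), 20 min dark, signal read.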
# G9a inh: qHTS Assay for Inhibitors of Histone Lysine Methyltransferase G9a. Histone-lysine N-methyltransferase EHMT2 (Homo sapiens), Q96KQ7. G9a H3K9 monomethylation, AlphaScreen, 2 h. Potency, µM (top dose mostly 102 µM), for inactives: at the top dose activity, negative = inhibition, most hits filed as inhibitors. 350,000 compounds, 8.8% hits. AID 504332, 2011; further: on the % scale 0 is the no-effect control and ±100 the full control effect; nearly all actives have a fitted effect of over 75% in size
#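 AlphaScreen read-out: biotin-H3K9 peptide (500 nM) methylation by 20 nM enzyme with 20 uM SAM, 2 h at room temperature after 15 min compound preincubation; anti-monomethyl H3K9 antibody plus donor/acceptor beads, 10 min dark.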
# * = called active by the depositor; u = inconclusive; x = no result given; ! = a repeat was not active; [ ] = dose if it differs, or a comment. The call rests on the fitted dose curve; in most records, active means well fitted curve in the direction sought with a large enough effect; inconclusive means small, poorly fitted or top-dose-only effect, or another doubt; inactive means no such curve, though single readings can be large; an effect the other way counts as inactive or inconclusive. Potency means the concentration at half of the fitted maximal effect.
SMILES,GLS inh,JMJD2A Tudor,HP1b binding inh,BAZ2B block,G9a inh
CC(C)=CC(=O)Nc1ccc(Cl)cc1,-2.0%,5.4%,54.5%,-35.9%,24.7%
Oc1ccc(/C=N/N2CCN(C3c4ccccc4-c4ccccc43)CC2)cc1,u,-19.0%,12.4%,-15.4%,-4.8%
COc1ccc(NS(=O)(=O)c2ccc(NC(=S)NC(=O)c3cccnc3)cc2)nn1,-20.8%,0.0%[11.4 µM],-9.7%,-30.2%,28.2µM*
O=C1SCCC1NS(=O)(=O)c1ccccc1[N+](=O)[O-] (stereo not drawn),6.0%,-14.1%,11.6%,-16.0%,44.7µM*
CCc1ccc(NC(=O)CSc2nc3c(sc4ccccc43)c(=O)n2CCN(CC)CC)cc1,1.6%,-16.3%,22.2%,-27.3%,2.1%[59 µM]
COc1ccccc1NC(=O)NNC(=O)CCc1ccccc1,15.5%,-6.9%,31.1%,-1.7%,13.1%
C[C@H]1OC(OC2C(O)[C@@H](O)C(OC3C(O)[C@@H](O)C(O)O[C@@H]3CO)O[C@@H]2CO)[C@H](O)C(O)C1N[C@H]1C=C(CO)[C@@H](O)[C@H](O)C1O (stereo partly drawn),-7.0%,x,x,x,37.2%[59 µM]
O=C1C=CC(=O)N1N(c1ccccc1)c1ccccc1,9.0%,17.8µM*,u,31.6µM*,1.78µM*
CCOc1c(Br)cc(CNc2ccc(N3CCOCC3)cc2)cc1OC,68.0%,50.1µM*,u,25.1µM*,11.2µM*
Cc1ccc(C)c(CN2C(=O)c3ccccc3S(=O)c3ccc(C(=O)N4CCCCC4)cc32)c1 (stereo not drawn),-4.7%,-31.6%,14.0%,-30.4%,-25.8%[59 µM]
c1ccc(-c2nc(CSc3nnnn3-c3ccccc3)cs2)cc1,3.4%,41.9%,84.4%,-0.7%,-3.7%
COc1ccc([C@H]2/C=C\CN(C(=O)C3CC3)[C@@H](C)C(=O)N2Cc2ccc(F)cc2)cc1,1.1%,-6.9%,39.1%,x,x
Cc1cccc(C(=O)NNC(=O)c2ccc(F)cc2)c1,-3.5%,7.0%,37.1%,-5.9%,-5.9%[59 µM]
NC(=O)c1ccc[n+]([C@@H]2O[C@H](COP(=O)([O-])OP(=O)(O)OC[C@H]3O[C@@H](n4cnc5c(N)ncnc54)[C@@H](O)[C@@H]3O)[C@@H](O)[C@@H]2O)c1,-0.9%[20 µM],x,x,x,9.4%[21.5 µM]
O=C1/C(=C\c2ccco2)SC(=S)N1C1CCCCC1,x,x,x,10µM*,6.0%[0.501 µM]
COc1ccc(CNC(=O)c2ccc3c(c2)N(Cc2ccc(C)cc2)CCS3)cc1,-15.0%,-24.5%,9.0%,-3.5%,11.1%[59 µM]
O=C(CSc1nnc(-c2ccc(S(=O)(=O)N3CCCC3)cc2)n1CC1CCCO1)NC1CC1 (stereo not drawn),1.0%,-3.4%,14.8%,-6.6%,50.1µM*
FC(F)(F)c1ccccc1-c1ccc2ncnc(NC3CC3)c2c1,x,x,x,x,6.9%[0.501 µM]
Cc1ccc(N2CC(C(=O)Nc3nnc(SCCN4CCOCC4)s3)CC2=O)cc1 (stereo not drawn),10.1%,-10.3%,49.2%,-11.9%,u
O=C(/C=C/c1ccc(Br)cc1)NC(=S)N1CCOCC1,4.4%,-18.1%,33.3%,-31.7%,70.8µM*
CN(C)c1ccc(N=Nc2ccc(S(N)(=O)=O)cc2)cc1,1.1%,-29.2%,-21.0%,u,u
CCC(=O)Nc1nnc(CCc2ccccc2)s1,0.3%,-4.9%,29.4%,-2.2%,15.6%[59 µM]
Cc1cc(=S)cc(C)n1CCO,6.1%,-16.0%,12.8%,-7.2%,12.6µM*
O=C(c1ccco1)N1CCN(C(=O)c2ccc(-c3cccc(C(F)(F)F)c3)o2)CC1,-4.2%,-24.5%,4.8%,u,6.7%[0.501 µM]
COc1ccc(-c2nc(SCCOc3ccccc3Cl)n3[nH]c(=O)cc3n2)cc1,-3.8%,-20.5%,-2.9%,-2.3%,19.0%[59 µM]
SMILES,GLS inh,JMJD2A Tudor,HP1b binding inh,BAZ2B block,G9a inh
C[C@H]1CC2[C@@H]3CCC4=CC(=O)C=C[C@]4(C)[C@@]3(F)[C@@H](O)C[C@]2(C)[C@@]1(O)C(=O)CO (stereo partly drawn),x,x,x,x,29.3%[12.7 µM]
COc1cc(OC)c(N(C)C(=O)c2cc3c(s2)-c2ccccc2S(=O)(=O)C3)cc1Cl,0.1%,-18.6%,21.8%,x,x
Cc1ccc(C(=O)Nc2nc(-c3ccco3)c(-c3ccco3)s2)o1,7.2%,u,50.1µM*,20µM*,14.1µM*
CC1CCCCN1S(=O)(=O)c1ccc(C(=O)N2CCOCC2)cc1 (stereo not drawn),0.2%,-5.5%,10.2%,18.5%,56.2µM*
CCOc1ccc(CNC(=O)c2ccc3c(c2)N(CC)CCS3)cc1,9.1%,-7.5%,39.5%,-1.0%,16.6%
O=C1Nc2ccccc2C(=O)C1(Cl)Cc1ccccc1 (stereo not drawn),u,50.1µM*,u,79.4µM*,u
O=C(NCCc1cccs1)Nc1nnc([C@H]2C[C@H](O)[C@@H](CO)O2)s1,2.1%,x,x,x,x
O=C(c1cccc(F)c1)N1CCN(C(=O)C2CC2)CC1,-16.5%,-1.4%,58.7%,4.5%,6.3%[59 µM]
Cc1ccccc1C1c2[nH]c3ccccc3c2CCN1CCCn1cccn1 (stereo not drawn),8.7%,u,-17.4%,u,u
CC1Cc2ccccc2N1C(=O)CSc1nc2ccc(NC(=O)COc3ccccc3)cc2s1 (stereo not drawn),5.8%,-1.7%,44.7%,-12.7%,5.6%[59 µM]
O=C1/C(=C\c2cccc(O)c2)SC(=S)N1Cc1ccccc1,-2.1%,44.7µM*,-26.2%,39.8µM*,-10.6%[0.501 µM]
Cc1ccc(NC(=O)CCc2nc3sc4c(c3c(=O)[nH]2)CCCC4)c(Br)c1,0.0%,u,1.9%,50.1µM*,u
Cc1ccc(C2=C(O)C(=O)C(c3ccc(C)cc3)=C(O)C2=O)cc1,5.2%,25.1µM*,-22.7%,x,x
Cc1ccc(S(=O)(=O)c2nc(N3CCOCC3)sc2Cl)cc1,0.9%,-1.5%,55.0%,-15.0%,6.31µM*
Cc1ccccc1N(CC(=O)N/N=C/c1ccc(N(C)C)cc1)C(=O)c1ccccc1,36.0%,20µM*,u,56.2µM*,u
CCNC(=S)NNC(=O)c1cccnc1,27.2%,-22.1%,23.1%,5.8%,24.8%[59 µM]
NCCCC[C@H]1NC(=O)[C@H](CCC(=O)O)NC(=O)c2cc([N+](=O)[O-])cc(I)c2OCC[C@@H](C(N)=O)NC1=O,u,50.1µM*,-22.8%,-37.6%,25.1µM*
Cc1cc(C)c(Cn2c(CCNC(=O)c3ccco3)nc3ccccc32)c(C)c1,-3.9%,u,-15.0%,u,-10.5%[59 µM]
Cc1cc(O)c(NC(=O)c2ccco2)cc1C,98.4%,3.4%,33.8%,40.3%,8.91µM*
Cc1ccc(Nc2nc(N3CCOCC3)nc(N3CCOCC3)n2)cc1C,-1.4%,-3.1%,20.4%,u,50.1µM*
CN(C)c1ncc2ncc(=O)n(C)c2n1,x,x,x,x,7.4%[12.7 µM]
C[C@@H]1NC(=O)[C@H](CCC(=O)O)NC(=O)c2cc([N+](=O)[O-])cc(F)c2NCCC[C@@H](C(N)=O)NC1=O,0.8%,-28.3%,14.1%,-6.1%,79.4µM*
O=C(c1ccc(-c2cccc(C(F)(F)F)c2)o1)N1CCN(c2ccccc2)CC1,7.0%,-27.6%,12.1%,0.8%,3.55µM*
CN(c1ccccc1)c1ccc(/C=C(\CCC(=O)O)c2nc3ccccc3s2)cc1[N+](=O)[O-],-5.3%,44.7µM*,u,11.2µM*,u
